Assay outcomes (PubChem)
Keap1-Nrf2 PPI: disrupts human Keap1 binding to Nrf2 peptide. 340,000 compounds, 0.15% hits. Keap1 Kelch-Nrf2 peptide fluorescence polarization, 1536-well. AID 504523. Q14145. inhibition, % at 9.4 µM; in the data active = inhibition above about 12%; inconclusive = no clear call, values can overlap the other calls; inactive = below about 7.3%;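 note: human Keap1 Kelch domain with fluorescein labeled Nrf2 9mer peptide probe; higher means more block of Keap1 binding to Nrf2 peptide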
Target sequence (Q14145 whole entry, looked up, the tested form may be a part): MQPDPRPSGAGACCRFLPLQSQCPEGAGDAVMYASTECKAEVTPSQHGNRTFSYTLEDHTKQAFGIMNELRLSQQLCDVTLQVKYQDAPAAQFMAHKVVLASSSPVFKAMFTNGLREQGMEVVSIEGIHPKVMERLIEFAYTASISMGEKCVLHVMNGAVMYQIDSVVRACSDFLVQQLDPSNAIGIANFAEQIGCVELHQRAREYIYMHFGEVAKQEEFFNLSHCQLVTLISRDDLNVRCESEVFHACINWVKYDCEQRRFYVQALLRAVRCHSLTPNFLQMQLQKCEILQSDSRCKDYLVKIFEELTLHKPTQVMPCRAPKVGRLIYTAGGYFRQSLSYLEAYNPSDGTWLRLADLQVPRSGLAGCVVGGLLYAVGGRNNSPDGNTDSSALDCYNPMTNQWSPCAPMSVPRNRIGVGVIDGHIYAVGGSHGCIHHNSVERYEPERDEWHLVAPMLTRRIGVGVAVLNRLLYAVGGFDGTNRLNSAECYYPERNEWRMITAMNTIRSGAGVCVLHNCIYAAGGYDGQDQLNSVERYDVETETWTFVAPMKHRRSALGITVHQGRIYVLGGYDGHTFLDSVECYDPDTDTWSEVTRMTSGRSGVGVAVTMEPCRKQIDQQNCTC
Cardiac RTF inh: cardiac RTF calcium desensitization | 340,000 compounds, 0.12% hits | AID 493244 | P19429+P45379 | inhibition, % at 7.15 µM | IANBD-labeled cardiac RTF, Ca2+ fluorescence;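 active = inhibition above the mean inhibition of all tested compounds plus 3 SD, cut at about 17% in these data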;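 note: assay run at fixed EC70 calcium of 1.6 mM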
C-LANA FP: inhibitors of KSHV LANA C-terminal domain DNA binding; inhibition, % at 9 µM; MBP-C-LANA/FAM-LBS DNA binding, fluorescence polarization; 340,000 compounds, 0.078% hits;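 active = highest replicate inhibition at or above 60% at 9 µM, even if other replicates fall short; inactive = all replicates below 60% inhibition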
RTF Ca sens act: increases calcium sensitivity of human cardiac regulated thin filaments; 340,000 compounds, 0.24% hits; IANBD-labeled TnC RTF fluorescence at EC20 calcium; 0% EC20 calcium, 100% full calcium; activation, % at 7.2 µM; AID 493008; P19429+P45379;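 active = activation above the mean over all tested compounds plus 3 SD, cut at about 30% in these data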;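 note: rise in fluorescence read as greater calcium sensitivity of cardiac thin filaments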
E coli Lon inh: E. coli protease La inhibition. P0A9M0. purified E. coli Lon protease, fluorescence polarization. inhibition, % at 7.94 µM. 360,000 compounds, 0.42% hits; in the data active = inhibition above about 13%, passing the limit was not always enough
eLon confirm: confirmation of E. coli Lon protease inhibitors | shares compounds with E coli Lon inh | purified E. coli Lon, fluorescence polarization | inhibition, % at 7.94 µM | 1,400 compounds, 31% hits | AID 602230; in the data active = inhibition above about 16%
Numbers stand for hits; ! = not confirmed by another sample. Most compounds without a hit are left out; they make up all but 0.82% or so of the library.

What do the screens show for `CCCCC1=CC2=C(c3ccco3)C(=O)C(C)(OC(=O)c3ccc(OC)cc3)C(=O)C2=CN1CCCCO` (stereo unspecified)?
Keap1-Nrf2 PPI: inactive; Cardiac RTF inh: inactive; C-LANA FP: inactive; RTF Ca sens act: inactive; E coli Lon inh: 37.2; eLon confirm: inactive

What do the screens show for `O=C(CC12CC3CC(CC(Br)(C3)C1)C2)Nc1cccc(S(=O)(=O)NC2=NCCC2)c1`?
Keap1-Nrf2 PPI: inactive; Cardiac RTF inh: inactive; C-LANA FP: inactive; RTF Ca sens act: inactive; E coli Lon inh: 16.1; eLon confirm: inactive

Results for COc1ccc(CC2(CO)CCN(Cc3cc4ccccc4o3)CC2)cc1 ?
Keap1-Nrf2 PPI: inactive; Cardiac RTF inh: inactive; C-LANA FP: inactive; RTF Ca sens act: inactive; E coli Lon inh: inactive

Results for COc1ccc(NS(=O)(=O)c2ccc(OC)c(N(C)S(=O)(=O)c3ccc(Cl)cc3)c2)cc1 ?
Keap1-Nrf2 PPI: inactive; Cardiac RTF inh: inactive; C-LANA FP: inactive; RTF Ca sens act: inactive; E coli Lon inh: inactive

Results for CCOC(=O)c1c(C(C)(C)C)oc2ccc(O)cc12 ?
Keap1-Nrf2 PPI: inactive; Cardiac RTF inh: inactive; C-LANA FP: inactive; RTF Ca sens act: inactive; E coli Lon inh: 20; eLon confirm: inactive

Results for Cc1c(N)c(C(C)(C)C)cc(C(C)(C)C)c1[N+](=O)[O-] ?
Keap1-Nrf2 PPI: inactive; Cardiac RTF inh: inactive; C-LANA FP: inactive; RTF Ca sens act: inactive; E coli Lon inh: inactive

How did C/C(N)=C(/C#N)C(=O)COC(=O)C1Cc2ccccc2CN1S(C)(=O)=O (stereo unspecified) do in these assays?
Keap1-Nrf2 PPI: inactive; Cardiac RTF inh: inactive; C-LANA FP: inactive; RTF Ca sens act: inactive; E coli Lon inh: 16.0!; eLon confirm: inactive

How did COc1cc(OC)c(C2Nc3ccccc3NC3=C2C(=O)CC(C)(C)C3)cc1OC (stereo unspecified) do in these assays?
Keap1-Nrf2 PPI: inactive; Cardiac RTF inh: inactive; C-LANA FP: inactive; RTF Ca sens act: inactive; E coli Lon inh: 17.0; eLon confirm: inactive

What do the screens show for `CC1C2(C)OC(=N)C(C#N)(C(C)O2)C1(C#N)C#N` (stereo unspecified)?
Keap1-Nrf2 PPI: inactive; Cardiac RTF inh: inactive; C-LANA FP: inactive; RTF Ca sens act: inactive; E coli Lon inh: 21.9; eLon confirm: 35.5

Results for O=C(O)c1ccc(CN2C(=O)CSC2=S)cc1 ?
Keap1-Nrf2 PPI: inactive; Cardiac RTF inh: inactive; C-LANA FP: inactive; RTF Ca sens act: inactive; E coli Lon inh: 16; eLon confirm: inactive

What do the screens show for `C1=C[C@@H]2CCN(Cc3ccccc3)Cc3cccc(c32)C1`?
Keap1-Nrf2 PPI: inactive; Cardiac RTF inh: inactive; C-LANA FP: inactive; RTF Ca sens act: inactive; E coli Lon inh: 33.9; eLon confirm: inactive

What do the screens show for `O=S(=O)(c1ccc(Br)cc1Cl)N1CCN(CCO)CC1`?
Keap1-Nrf2 PPI: inactive; Cardiac RTF inh: inactive; C-LANA FP: inactive; RTF Ca sens act: inactive; E coli Lon inh: inactive

What do the screens show for `O=C(c1ccc(Br)o1)N1CCN(C23CC4CC(CC(C4)C2)C3)CC1`?
Keap1-Nrf2 PPI: inactive; Cardiac RTF inh: inactive; C-LANA FP: inactive; RTF Ca sens act: inactive; E coli Lon inh: 29.5; eLon confirm: inactive

What do the screens show for `CCCCS(=O)(=O)Nc1ccc(N2CCOCC2)c(S(=O)(=O)N2CCOCC2)c1`?
Keap1-Nrf2 PPI: inactive; Cardiac RTF inh: inactive; C-LANA FP: inactive; RTF Ca sens act: inactive; E coli Lon inh: 19.2; eLon confirm: inactive

What do the screens show for `CSc1nc(N)n2nc(-c3ccccc3)cc2n1`?
Keap1-Nrf2 PPI: inactive; C-LANA FP: inactive; E coli Lon inh: inactive

Results for O=S1OCCN1c1ccccc1 (stereo unspecified) ?
Keap1-Nrf2 PPI: inactive; Cardiac RTF inh: inactive; C-LANA FP: inactive; RTF Ca sens act: inactive; E coli Lon inh: inactive

How did CCOc1ccc(NC(=O)NCC2CCN(c3ccc(OC)cc3)C2)cc1 (stereo unspecified) do in these assays?
Keap1-Nrf2 PPI: inactive; Cardiac RTF inh: inactive; C-LANA FP: inactive; RTF Ca sens act: inactive; E coli Lon inh: 23; eLon confirm: inactive

How did CCOc1c2ccc(C(=O)NCc3cc(C(F)(F)F)cc(C(F)(F)F)c3)cc2nn1CCOC do in these assays?
Keap1-Nrf2 PPI: inactive; Cardiac RTF inh: inactive; C-LANA FP: inactive; RTF Ca sens act: inactive; E coli Lon inh: inactive

How did O=C(Nc1ccc2c(c1)OCO2)c1cc(-c2ccc(O)cc2)on1 do in these assays?
Keap1-Nrf2 PPI: inactive; Cardiac RTF inh: inactive; C-LANA FP: inactive; RTF Ca sens act: inactive; E coli Lon inh: inactive

How did Cc1ccc(CNC(=O)C(OC(=O)c2cccs2)C(C)C)cc1 (stereo unspecified) do in these assays?
Keap1-Nrf2 PPI: inactive; Cardiac RTF inh: inactive; C-LANA FP: inactive; RTF Ca sens act: inactive; E coli Lon inh: 28.3; eLon confirm: inactive

What do the screens show for `O=C1c2cccc3cccc(c23)C(=O)N1OS(=O)(=O)c1ccc(Br)cc1`?
Keap1-Nrf2 PPI: inactive; Cardiac RTF inh: inactive; C-LANA FP: inactive; RTF Ca sens act: inactive; E coli Lon inh: inactive

What do the screens show for `O=C(N/C(=C/c1ccc(Br)cc1)C(=O)N1CCCCC1)c1ccccc1F`?
Keap1-Nrf2 PPI: inactive; Cardiac RTF inh: inactive; C-LANA FP: inactive; RTF Ca sens act: inactive; E coli Lon inh: inactive

What do the screens show for `O=C(CCCOC(=O)c1ccc(O)cc1O)c1ccc(Br)cc1`?
Keap1-Nrf2 PPI: inactive; Cardiac RTF inh: inactive; C-LANA FP: inactive; RTF Ca sens act: inactive; E coli Lon inh: 20.5; eLon confirm: inactive

What do the screens show for `COc1ccc(NC(=O)CNC(c2ccccc2)c2ccccc2)cc1Cl`?
Keap1-Nrf2 PPI: inconclusive; Cardiac RTF inh: inactive; C-LANA FP: inactive; RTF Ca sens act: inactive; E coli Lon inh: 18.1; eLon confirm: inactive

Results for Clc1cccc(NCc2cn3cccnc3n2)c1 ?
Keap1-Nrf2 PPI: inactive; Cardiac RTF inh: inactive; C-LANA FP: inactive; RTF Ca sens act: inactive; E coli Lon inh: 17; eLon confirm: inactive

How did CCOc1cccc(C(=O)NC(=S)Nc2cccnc2)c1 do in these assays?
Keap1-Nrf2 PPI: inactive; Cardiac RTF inh: inactive; C-LANA FP: inactive; RTF Ca sens act: inactive; E coli Lon inh: inactive

How did Oc1cc(CNCc2ccccc2)c(O)cc1CNCc1ccccc1 do in these assays?
Keap1-Nrf2 PPI: inactive; Cardiac RTF inh: inactive; C-LANA FP: inactive; RTF Ca sens act: inactive; E coli Lon inh: 52; eLon confirm: inactive

How did C=CCCC(=O)NC1CCCc2c1cnn2-c1ccccc1F (stereo unspecified) do in these assays?
Keap1-Nrf2 PPI: inactive; Cardiac RTF inh: inactive; C-LANA FP: inactive; RTF Ca sens act: inactive; E coli Lon inh: 29.4; eLon confirm: inactive

What do the screens show for `COc1cccc2c1C(=O)c1c(O)c3c(c(O)c1C2=O)CC(O)(C(=O)CO)CC3OC1CC(N(C)C)C(O)C(C)O1` (stereo unspecified)?
Keap1-Nrf2 PPI: inconclusive; Cardiac RTF inh: inactive; C-LANA FP: 113.7; RTF Ca sens act: 201.0; E coli Lon inh: active; eLon confirm: active

How did Cc1ccc(NC(=O)C(=Cc2ccc(C(=O)O)cc2)C(=O)Nc2ccc(C)cc2C)c(C)c1 do in these assays?
Keap1-Nrf2 PPI: inactive; Cardiac RTF inh: inactive; C-LANA FP: inactive; RTF Ca sens act: inactive; E coli Lon inh: inactive

How did Oc1c(N=Nc2nn[nH]n2)ccc2ccccc12 do in these assays?
E coli Lon inh: 48; eLon confirm: 25
